Screening results (PubChem)
TTR transcr act: activators of transthyretin transcription; activation, % at 16.7 µM; SH-SY5Y TTR promoter Gaussia luciferase, luminescence; 100% = recombinant luciferase protein wells; 92,000 tested, 1.3% active; AID 1117267;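 active = activation above the mean of all tested compounds plus 3 SD, cut at about 9.5% in these data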;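 also: cells exposed to compounds for one day before reading; 0% = median of all test compound wells on the plate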
TTR inh HuH7: decreases TTR transcription in HuH7 cells in activator counter-screen | shares compounds with TTR transcr act | HuH7 TTR promoter-Gaussia luciferase reporter, luminescence | 1,100 tested, 4% active | inhibition, % at 16.7 µM | AID 1117279;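 active = average inhibition above the solvent-only control wells' mean plus 3 SD, cut at about 15% in these data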;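 also: 0% = cells with DMSO only and 100% = cells with inhibitor control FD; inhibitors lower well luminescence so higher value means more inhibition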
TTR act confirm: human TTR transcription activation, confirmation | shares compounds with TTR transcr act | SHSY5Y TTR promoter Gaussia luciferase, luminescence; 100% = purified Lucia enzyme wells, no cells | activation, % at 16.7 µM | 1,100 tested, under 10 active | AID 1117280;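 active = mean activation above a set limit taken from the earlier primary screen, cut at about 11% in these data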;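 also: 0% = DMSO-treated cells and 100% = recombinant Lucia luciferase without cells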
* = called active by the depositor. This excerpt belongs to a sample that is enriched for hits.

SMILES	TTR transcr act	others
CCOC(=O)[C@@]12CCC3=C1N(CCC3)C(=O)[C@H](CC(=O)N1CCOCC1)C2	-1
CCOC(=O)N1CCN(C(=O)COC(=O)c2ccc(N(C)C)cc2)CC1	0
CNC(=O)COC(=O)c1cc(=O)[nH]c2ccccc12	1
O=C1C(Cl)=C(NCCCN2CCOCC2)C(=O)N1CCc1ccccc1	69*	TTR inh HuH7=-3;TTR act confirm=-1
Cc1cc(C)c(C)c(OCC(=O)O/N=C(\N)c2ccncc2)c1	0
COc1ccc(Cn2ccc3ccc(-c4ccc5ccn(C(=O)C6CCC6)c5c4)cc32)cc1	1
O=C(CSCc1ccc(Cl)cc1)NCc1ccccn1	12*	TTR inh HuH7=-15;TTR act confirm=1
COc1ccc2c(c1)N[C@@](CCNC=O)(c1[nH]c3ccccc3c1CCNC=O)C2=O	3
COc1cccc(C2CC(c3cccs3)=NN2C(=S)Nc2ccccc2)c1OC (stereo not given)	2
CCC(C)(C)n1nnnc1C(c1ccc(C)cc1)N1CCCC1 (stereo not given)	18*	TTR inh HuH7=-7;TTR act confirm=1
C[C@H]1[C@H](NC(=O)c2cccc(C(F)(F)F)c2)CC[C@@]23CCCN2C(=O)CCC[C@@H]13	-1
CC(C)[C@H](NC(=O)OCc1ccccc1)C(=O)NCc1ccccc1	1
CCOc1ccc(-c2cc(C(C)=O)c3n(c2=O)CCC3)cc1	0
Cn1c(=O)cc(OCCCC(=O)Nc2cc(-c3cn[nH]c3)ccn2)c2ccccc21	1
COCCCNC(=O)c1cccc(OC)c1OC	-2
CN(C)[C@H]1CCN(c2ccc3c(c2)O[C@@H]2CCN(C2)S3(=O)=O)C1	1
COc1ccc(CN(C(=O)Cn2nnc3ccccc32)C(C(=O)NC(C)(C)C)c2ccco2)cc1 (stereo not given)	9.9*	TTR inh HuH7=-9;TTR act confirm=0
COc1ncnc2c1ncn2CCCN(C)Cc1ccco1	-1
Cc1ncoc1C(=O)Nc1nccs1	10.0*	TTR inh HuH7=-9;TTR act confirm=1
CCOC(=O)N1CCC(NC(=O)c2cc(C(=O)Nc3cccc(C(F)(F)F)c3)ccc2CO)CC1	-2
O=C(COC(=O)c1cc(=O)[nH]c2ccccc12)NC1CCCCC1	12*	TTR inh HuH7=-11;TTR act confirm=0
COc1ccc2cc(C(=O)NC3CCCCC3)c(=O)oc2c1	11*	TTR inh HuH7=-5;TTR act confirm=0
CCCNC(=O)Nc1ccc2c(c1)C(=O)N(C)[C@H]1CC[C@@H](CC(=O)OC)O[C@H]1CO2	-1
CN1C2=N[C@@H](c3ccccc3)CC(=O)N2/C(=C\c2ccccc2)[C@H]1c1ccccc1	0
CCCCCCCCN1C(=O)[C@@H](CC(=O)N2CCC(c3ccccc3)CC2)C[C@@]2(C(=O)OC)C1=C[C@H](COCc1ccccc1)O[C@@H]2C	4
SMILES	TTR transcr act	others
C#CCOCCOCCOCCNc1nc(N2CCN(C(=O)[C@H](CCCN=C(N)N)n3cc(C(N)[C@@H](C)CC)nn3)CC2)nc(N2CCN(C(=O)[C@H](CCCCN)n3cc([C@@H](N)CC(N)=O)nn3)CC2)n1 (stereo not given in full)	-2
Nc1[nH]c(C(=O)c2ccccc2)c(-c2ccc3ccccc3c2)c1C(=O)NCCc1ccc(Cl)cc1	4
CC1CN(C(=O)c2ccccc2OCc2ccccc2Cl)CC(C)O1 (stereo not given)	-1
CC(C)C[C@H](NC(C)(C)C(=O)NC1CCCCC1)C(=O)NCCc1c[nH]c2ccccc12	1
COc1ccc(CCNC(=O)c2ccc(-c3ccc([N+](=O)[O-])cc3Cl)o2)cc1OC	-2
O=C(Nc1ccc(Cl)cc1Cl)OC1CCC12CCC(c1ccccc1)CC2 (stereo not given)	0
COc1ccc(OC)c(NC(=O)O[C@@H]2CC[C@@]34CCCN3C(=O)CCC[C@H]4C2)c1	1
COc1ccc(/C(O)=C2/C(=O)C(=O)N(CCCN3CCOCC3)C2c2ccc(N(C)C)cc2)cc1 (stereo not given)	1
COc1cc(C(=O)N2C[C@@H]3CCC[C@H]2C3)ccc1OC1CCN(C(C)=O)CC1	16*	TTR inh HuH7=-8;TTR act confirm=0
COc1ccc(-c2nc(NC(=O)Cn3c(=O)oc4ccccc43)sc2C)cc1	-2
C[C@H](NC(=O)[C@H]1N2C(=O)c3ccccc3C2SC1(C)C)C(=O)N1CCC[C@H]1C(=O)O (stereo not given in full)	58*
CCCC[C@H]1C2CC(OC(=O)Nc3ccc(F)cc3)C(C2)[C@H]2CCCCN21 (stereo not given in full)	-1
Oc1ccc(Cl)cc1CNCc1ccc(F)c(F)c1	2
CCOC(=O)[C@]12CCCC3=C1N(CCC3)C(=O)[C@@H](CC(=O)N1CCOCC1)C2	0
COc1cc(NC(=O)C(OC(=O)CNC(=O)c2ccccc2)c2ccccc2)cc(C(F)(F)F)c1 (stereo not given)	2
O=c1cc(N2CCN(c3ccnc4cc(Cl)ccc34)CC2)[nH]c(=O)n1C1CCCCC1	2
O=S1(=O)N[C@H](c2ccccc2)COc2cc(Br)ccc21	3
O=C(NC(=S)Nc1ccccc1N1CCOCC1)c1ccc(Br)cc1	0
O=C(c1ccco1)N1CCN(C(c2ccc(F)cc2)c2nnnn2CC2CCCO2)CC1 (stereo not given)	11*	TTR inh HuH7=-6;TTR act confirm=0
